According to PubChem BioAssay (NCI):
Where “and” joins values, the source holds several entries; their conditions need not be identical. Equal values may be shown once. The panel holds about 83,000 compounds, 20% with a hit somewhere; the sample as a whole holds those more often.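 The test compound was applied at a single concentration to cells in 96-well plates for 48 hours, and percent growth was recorded.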 Calls of active or inactive are those of the source. Rule for the calls: active = growth percent below 10; inactive = the rest.

Tests used:
Test in all cases: NCI-60 one-dose screen, 48 h (100 = growth as untreated, 0 = no growth, -100 = all killed)
Settings in all cases: 10 µM unless noted
[1] = test system: NCI-H226 lung
[2] = test system: NCI-H322M lung
[3] = test system: HOP-62 NSCLC
[4] = test system: NCI-H460 lung
[5] = test system: HOP-92 NSCLC
[6] = test system: NCI-H522 lung
[7] = test system: A549/ATCC NSCLC
[8] = test system: 786-0 renal
[9] = test system: COLO 205 colon
[10] = test system: K-562 leukemia
[11] = test system: MALME-3M melanoma
[12] = test system: MDA-MB-231 breast
[13] = test system: RXF 393 renal
[14] = test system: SF-268 CNS
[15] = test system: SF-295 CNS
[16] = test system: SF-539 CNS
[17] = test system: UACC-257 melanoma
[18] = test system: M14 melanoma
[19] = test system: DU-145 prostate

Measured: growth

O=C1NC(=O)C(=C/C=C/c2ccccc2)C(=O)N1
active: [6] 6.24% | [8] -25.4% | [9] -47.1% | [10] 8.24% | [11] -4.86% | [12] 3.87% | [13] -91.5% | [18] -20.5%
inactive: [1] 62.7% | [2] 97% | [3] 48.2% | [4] 33.1% | [5] 92.8% | [7] 80.2% | [14] 30% | [15] 97.8% | [16] 27.4% | [17] 38.7%

OCCNC1CCCCC1
inactive: [1] 104% | [3] 99.2% | [4] 105% | [5] 108% | [7] 106% | [9] 112% | [19] 107% | [10] 101% | [11] 112% | [12] 114% | [13] 118% | [14] 102% | [15] 111% | [16] 103% | [17] 112%

COc1cc(-c2ccc(N)c(OC)c2)ccc1N
inactive: [2] 84.4% | [3] 95.5% | [4] 114% | [5] 110% | [6] 131% | [7] 108% | [8] 106% | [9] 120% | [19] 103% | [10] 138% | [11] 78.1% | [12] 103% | [14] 103% | [15] 104% | [16] 110% | [17] 134% | [18] 113%

C=C[Se]CC(=O)/C=C/c1ccccc1
active: [15] 3.93%
inactive: [1] 98% | [3] 13% | [4] 12.8% | [5] 104% | [6] 89.2% | [7] 32.3% | [8] 102% | [9] 109% | [19] 87.5% | [10] 93.9% | [11] 97.5% | [12] 94.3% | [13] 114% | [14] 94.8% | [16] 95.2% | [17] 92.7% | [18] 73.5%

O=c1[nH]c(=O)n(Cl)c(=O)n1Cl
inactive: [2] 108% and 119% | [3] 109% and 98.3% | [4] 116% and 109% | [5] 101% and 91.2% | [6] 101% and 100% | [7] 105% and 112% | [8] 115% and 99.5% | [9] 117% and 123% | [19] 142% | [10] 109% | [11] 106% and 110% | [12] 99.1% and 113% | [13] 114% and 120% | [14] 108% and 136% | [15] 101% and 114% | [16] 106% and 92.5% | [17] 99.5% and 117% | [18] 103% and 98.4%

O=C(NC(Cl)=C(Cl)Cl)P(=O)(c1ccccc1)c1ccccc1
inactive: [2] 108% | [3] 104% | [4] 114% | [5] 97.4% | [6] 99.4% | [7] 101% | [8] 101% | [9] 118% | [19] 118% | [10] 121% | [11] 104% | [12] 98.9% | [13] 100% | [14] 110% | [15] 72.9% | [16] 106% | [17] 110% | [18] 111%

CN1CCC2(CC1)C(C#N)C(=O)NC(=O)C2C#N (centres undefined)
inactive: [1] 96.1% | [3] 94.3% | [4] 106% | [5] 109% | [6] 110% | [7] 95.9% | [8] 104% | [9] 109% | [19] 112% | [10] 94.5% | [11] 107% | [12] 101% | [13] 104% | [14] 107% | [15] 94.1% | [16] 94.9% | [17] 90.7% | [18] 107%

COc1ccc2c(c1)C1(C)CCN(C)CC(C1)C2O (centres undefined)
inactive: [1] 81.7% | [2] 105% | [3] 100% | [4] 105% | [5] 101% | [6] 90.2% | [7] 95.1% | [8] 94.8% | [9] 103% | [19] 104% | [10] 99.9% | [11] 93.3% | [12] 113% | [13] 97% | [14] 100% | [16] 97.2% | [17] 97% | [18] 98.1%

CCN1C(=O)NC(=O)C(C)(N2C(=O)c3c(F)c(F)c(F)c(F)c3C2=O)C1=O (centres undefined)
inactive: [2] 96.7% | [3] 101% | [4] 22.8% | [7] 43.1% | [8] 37.4% | [19] 31.9% | [15] 84.1% | [16] 18.6% | [17] 38.5%
active: [5] -42.6% | [6] -76.6% | [9] -51.4% | [10] -71.2% | [11] -39.6% | [12] 9.99% | [13] -63.8% | [14] 5.09%

CCOC(=O)c1cncn1C(C)c1ccccc1 (centres undefined)
inactive: [1] 105% | [2] 101% | [3] 97.7% | [4] 118% | [5] 95.8% | [6] 94.3% | [7] 103% | [8] 97% | [9] 109% | [19] 120% | [10] 96.7% | [11] 109% | [12] 112% | [13] 103% | [14] 113% | [15] 104% | [16] 107% | [17] 103% | [18] 103%

COCC1OC2OC3C(COC)OC(OC4C(COC)OC(OC5C(COC)OC(OC6C(COC)OC(OC7C(COC)OC(OC8C(COC)OC(OC1C(O)C2O)C(O)C8O)C(O)C7O)C(O)C6O)C(O)C5O)C(O)C4O)C(O)C3O (centres undefined) (tested in a mixture with another compound)
inactive: [1] 102% | [2] 134% | [4] 109% | [6] 109% | [7] 109% | [8] 139% | [9] 127% | [19] 113% | [10] 99.5% | [11] 127% | [12] 115% | [13] 129% | [14] 105% | [15] 111% | [16] 111% | [17] 117% | [18] 105%

O=c1c2ccccc2nc(-c2ccccc2Cl)n1-c1nnc(C(F)(F)F)s1
active: [6] -23.4% | [11] -11.5%
inactive: [1] 42.9% | [3] 58.7% | [4] 24.7% | [7] 37.3% | [8] 22.4% | [9] 43.6% | [19] 56.8% | [10] 11.4% | [12] 52.3% | [13] 38.9% | [14] 38.8% | [15] 12% | [16] 19.7% | [17] 30% | [18] 35.1%

N#Cc1ccc(Cl)cc1
inactive: [2] 119% | [3] 105% | [4] 122% | [7] 103% | [8] 108% | [9] 117% | [19] 117% | [10] 99.4% | [11] 115% | [12] 108% | [13] 120% | [14] 108% | [15] 113% | [16] 108% | [17] 104% | [18] 106%

CC(=O)Cc1ccc2c(c1)OCO2
inactive: [2] 113% | [3] 102% | [4] 109% | [5] 110% | [6] 96.1% | [7] 96% | [8] 109% | [9] 117% | [19] 111% | [10] 116% | [11] 116% | [12] 89.1% | [13] 115% | [14] 98.3% | [15] 109% | [16] 95.4% | [17] 104% | [18] 105%
